Experimental data taken from PubChem BioAssay (Tox21).
Inconclusive results are not listed. Values without a mark were called inactive. Activity calls are given as the source filed them. Calls come from the whole dose curve.

Assay: p53 small molecule agonists, cell-based qHTS assay with rat liver microsomes (AID 1963578)
Settings: HCT-116 p53RE-bla, beta-lactamase ratio, 16 h; series mostly up to 66 µM; activation: at the top concentration
Description: U.S. Tox21 Program National Center for Advancing Translational Sciences [NCATS] Division of Preclinical Innovation [DPI] U.S. Environmental Protection Agency [EPA] National Institutes of Environmental Health Sciences [NIEHS] National Toxicology Program [NTP] U.S. Food and Drug Administration [FDA] Tox21 Assay Overview: p53, a tumor suppressor protein, is activated following cellular insult, including DNA damage and other cellular stresses. The activation of p53 regulates cell fate by inducing DNA repair, cell cycle arrest, apoptosis, or cellular senescence. The activation of p53, therefore, is a good indicator of DNA damage and other cellular stresses. […] The activation of the reporter gene under culture conditions can be detected by fluorescence intensity. This cell line was used to screen the Tox21 10K compound library in the condition of presence of rat liver microsomes and to identify agonists that activate the p53 signaling pathway after in vitro metabolic activation (Ooka et al., Archive of Toxicology 96:1975-1987, 2022).
Tox21 Assay Protocol Summary: The p53RE-bla cells were dispensed at 4,000cells/3ul/well in 1536-well black-clear bottom plates. After the assay plates were incubated at 37 C, 5% CO2 incubator for 5 hours, 23 nL of compounds dissolved in DMSO, positive controls or DMSO only was transferred to the assay plate. Following compound addition, 3 uL of rat liver microsomes (Molecular Toxicology, Boone, NC) at final concentration of 0.5 mg/mL and 1uL of Beta-Nicotinamide adenine dinucleotide 2-phosphate (NADPH) at final concentration of 0.5 mg/mL were transferred to the assay plate. The plates were incubated at 37 C for 16 hours. 1 uL of LiveBLAzer detection mixture was added to each well and the plates were incubated at room temperature in the dark for 2 h.
% is set by controls: 0 for no effect and ±100 for the full control effect.

| SMILES | activation | Potency |
| --- | --- | --- |
| CC(C)(C#N)C(C)(C)C#N | -0.846% | – |
| C/C(=C\c1ccccc1)[N+](=O)[O-] | 0.128% | – |
| CN1COCN(Cc2cnc(Cl)s2)/C1=N\[N+](=O)[O-] | 6.13% | – |
| O=C(Nc1ccccc1)Nc1cnns1 | -5.1% | – |
| NC(=O)CS(=O)C(c1ccccc1)c1ccccc1 (stereo not given) | 2.1% [at 30.3 µM] | – |
| FC(F)OC(F)(F)C(F)Cl (stereo not given) | 0.003% | – |
| C[C@@H]1C[C@@H]([C@H](O)CC2CC(=O)NC(=O)C2)C(=O)[C@@H](C)C1 | – | inactive |
| CC(=O)C(Cl)(Cl)Cl | 0.802% | – |
| CCO[C@H]1O[C@@H]2OC3(C)CC[C@H]4[C@H](C)CC[C@@H]([C@H]1C)[C@@]24OO3 | -7.68% [at 30.3 µM] | – |
| CCCSC(=O)N(CCC)CCC | 6.87% | – |
| S=C=Nc1ccccc1 | 0.752% | – |
| Cc1nc(N)nc(N)n1 | -1.45% | – |
| Oc1ccc(I)cc1 | -3.45% | – |
| CCOc1cc(Oc2ccc(C(F)(F)F)cc2Cl)ccc1[N+](=O)[O-] | – | inactive |
| CC(C)(c1ccc(O)c(-c2ccccc2)c1)c1ccc(O)c(-c2ccccc2)c1 | -0.147% | – |
| CCCN(CCCl)c1c([N+](=O)[O-])cc(C(F)(F)F)cc1[N+](=O)[O-] | 16.7% | – |
| Cc1cc(C(C)(C)c2cc(C)c(O)c(C)c2)cc(C)c1O | -0.762% | – |
| Clc1ccc(CCC(Cn2ccnc2)Sc2c(Cl)cccc2Cl)cc1 (stereo not given) | 9.68% [at 30.3 µM] | – |
| CC1(C)CC/C(=C/c2ccc(Cl)cc2)C1(O)Cn1cncn1 (stereo not given) | 1.32% | – |
| CCN(CCO)CCn1c(Cc2ccccc2)nc2c1c(=O)n(C)c(=O)n2C | 1.27% [at 30.3 µM] | – |

| SMILES | activation | Potency |
| --- | --- | --- |
| CCOCCOC(C)=O | 2.85% | – |
| Nc1nc(N)nc(N)n1 | 3.81% | – |
| CC(C)COP(=O)(OCC(C)C)OCC(C)C | 0.3% | – |
| CCc1cccc(C)c1N(C(=O)CCl)[C@@H](C)COC | 1.71% | – |
| CCOc1cccc(C2(N3CCN(c4ccccc4)CC3)CCC(C)CC2)c1 (stereo not given) | 0.429% | – |
| CC(=O)C(Cl)C(=O)N(C)C (stereo not given) | 1.76% | – |
| CN1CCN(C(=O)O[C@H]2c3nccnc3C(=O)N2c2ccc(Cl)cn2)CC1 | 6.96% [at 30.3 µM] | – |
| CC(C)C(=O)Cl | -3.4% | – |
| CC(C)(C)C(O)C(Oc1ccc(-c2ccccc2)cc1)n1cncn1 (stereo not given) | -6.15% | – |
| CCCN(CC)CC1COC2(CCC(C(C)(C)C)CC2)O1 (stereo not given) | 1.68% | – |
| CCN(C(C)=O)c1cccc(-c2ccnc3c(C#N)cnn23)c1 | 3.6% [at 30.3 µM] | – |
| O=C(CCCN1CCC2(CC1)C(=O)NCN2c1ccccc1)c1ccc(F)cc1 | -0.795% [at 30.3 µM] | – |
| CC1CCCCC1NC(=O)Nc1ccccc1 (stereo not given) | 6.56% | – |
| c1ccc(OCC2CO2)cc1 (stereo not given) | 0.295% | – |
| CC(C)NCC(O)c1ccccc1Cl (stereo not given) | 0.282% [at 30.3 µM] | – |
| C[N+]1(CCF)[C@@H]2CC[C@H]1CC(OC(=O)C(O)(c1ccccc1)c1ccccc1)C2 (stereo not given in full) | -0.683% [at 30.3 µM] | – |
| CC(C)(COCC1CO1)COCC1CO1 (stereo not given) | 0.0092% | – |
| C=C(C)C(=O)[O][Sn]([CH2]CCC)([CH2]CCC)[CH2]CCC | -5.65% | – |
| N#CCCSCCC#N | 1.27% | – |
| Cn1cc(C2=C(c3cn(C4CCN(Cc5ccccn5)CC4)c4ccccc34)C(=O)NC2=O)c2ccccc21 | -1.39% [at 30.3 µM] | – |
